The values that follow come from PubChem BioAssay (EPA / NIEHS).

Structures are written as SMILES. Calls of active or inactive are those of the source. Rule for the calls: active = hit-call score of the fitted dose curve at least 0.9, where 1 is the maximum; inactive = score below 0.9.

The nature of assay [1]: ATG_GLI_CIS: Attagene CIS-FACTORIAL HepG2 Assay for human Zinc Finger Protein GLI1 (AID 2282945). The note with it: HepG2, Attagene cis-factorial reporter mRNA, GLI element; actives raise or lower the signal. The procedure, abridged:
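Bidirectional curve fits relative to DMSO, using reporter mRNA levels from RT-PCR plus capillary electrophoresis. Cells were HepG2 transiently carrying cis-regulated reporter constructs, harvested 24 h after dosing.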

The target of assay [2] is Bile acid receptor (Homo sapiens) (UniProt Q96RI1). As to the kind of experiment: ATG_IR1_CIS: Attagene CIS-FACTORIAL HepG2 Assay for human Nuclear Receptor Subfamily 1 Group H Member 4 (NR1H4), IR1 submotif (AID 2282946). The conditions noted are these: IR1 reporter transcription, actives raise or lower the signal. The procedure, abridged:
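HepG2 cells transiently transfected with multiplexed cis-element reporter units read endogenous transcription factor activity. After 24 h compound exposure, reporter mRNA was quantified by RT-PCR, fluorescent labelling, HpaI digestion and capillary electrophoresis; bidirectional fitting versus DMSO baseline.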

A short description of assay [3]: ATG_GRE_CIS: Attagene CIS-FACTORIAL HepG2 Assay for human Glucocorticoid Response Elements (GRE) (AID 2282947). The conditions noted are these: HepG2 GRE cis-reporter, Attagene multiplex mRNA; actives raise or lower the signal. A digest of the protocol:
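Reporter transcripts read by RT-PCR with capillary electrophoresis fluorescence after a 24 h chemical exposure of HepG2 cells transiently transfected with multiple cis-element reporter units. Gain or loss fitted against DMSO.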

Assay [4] can be described thus: ATG_ISRE_CIS: Attagene CIS-FACTORIAL HepG2 Assay for human Interferon Regulatory Factor 1 (IRF1) binding to an Interferon-Stimulated Response Element (ISRE) (AID 2282948). The conditions noted are these: HepG2 ISRE cis-reporter (Attagene), mRNA transcription readout; actives raise or lower the signal. A digest of the protocol: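 Endogenous transcription factor activity read as reporter transcript abundance via RT-PCR and capillary electrophoresis. HepG2 cells transiently transfected, 24 h chemical exposure. Gain or loss fitted against DMSO baseline.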

Assay [5] in a line: ATG_M_32_CIS: Attagene CIS-FACTORIAL HepG2 Assay for M32 Transcription Factor (Internal Marker) (AID 2282949).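 Note: background control marker of the multiplexed CIS panel rather than a real target.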 The conditions noted are these: HepG2 Attagene cis-factorial M32 reporter, mRNA; actives raise or lower the signal. The procedure, abridged: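 HepG2 transfectants (cis-regulated reporter transcription units) dosed 24 h. Reporter mRNA by RT-PCR plus CE, analysed as gain or loss relative to DMSO.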

Assay [6] can be described thus: ATG_M_06_CIS: Attagene CIS-FACTORIAL HepG2 Assay for M06 Transcription Factor (Internal Marker) (AID 2282950). The conditions noted are these: HepG2 Attagene CIS-FACTORIAL M06 internal marker reporter; actives raise or lower the signal. The procedure, abridged:
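Read-out is fluorescence of labelled reporter cDNA fragments resolved by capillary electrophoresis after RT-PCR. Cells: HepG2 carrying transfected cis-promoter reporter units, treated 24 h. Gain or loss of signal fitted relative to DMSO.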

The target in assay [7] is Hypoxia-inducible factor 1-alpha (Homo sapiens) (UniProt Q16665). The experiment in a line: ATG_HIF1a_CIS: Attagene CIS-FACTORIAL HepG2 Assay for human Hypoxia Inducible Factor 1 (HIF1A) (AID 2282951). The conditions noted are these: HepG2 Attagene cis-factorial HIF1a reporter transcription; actives raise or lower the signal. A digest of the protocol:
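HepG2 cells transiently transfected with multiple cis-regulated reporter transcription units measure endogenous transcription factor activity. After 24 h exposure, reporter mRNA is quantified by RT-PCR with 6-FAM labelling, HpaI digestion and capillary electrophoresis. Bidirectional fitting against DMSO.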

In assay [8] the target is Hepatocyte nuclear factor 6 (Homo sapiens) (UniProt Q9UBC0). As to the kind of experiment: ATG_HNF6_CIS: Attagene CIS-FACTORIAL HepG2 Assay for human Hepatocyte Nuclear Factor 6 (HNF6) (AID 2282952). The conditions noted are these: HepG2 Attagene cis-factorial HNF6 reporter transcription; actives raise or lower the signal. A digest of the protocol: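 Endogenous transcription factor activity in human HepG2 liver cells was captured through cis-regulated reporter constructs. After 24 h treatment, reporter mRNA was measured by RT-PCR with capillary electrophoresis, and activity was fitted in both directions relative to DMSO.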

For assay [9], the target named is Heat shock factor protein 1 (Homo sapiens) (UniProt Q00613). The experiment in a line: ATG_HSE_CIS: Attagene CIS-FACTORIAL HepG2 Assay for human Heat Shock Transcription Factor 1 (HSE) (AID 2282953). The conditions noted are these: HepG2 HSE cis-reporter, Attagene RNA transcription; actives raise or lower the signal. The procedure, abridged:
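HepG2, transient MRTU transfection, cis-promoter reporters (endogenous TF activity). 24 h compound. RNA → oligo(dT) RT → PCR → 6-FAM primer extension → HpaI cut → CE. Bidirectional fit vs DMSO.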

The nature of assay [10]: ATG_MRE_CIS: Attagene CIS-FACTORIAL HepG2 Assay for human Metal Responsive Element (MRE) (AID 2282954). The conditions noted are these: HepG2 MRE cis-reporter transcription, Attagene multiplex; actives raise or lower the signal. The procedure, abridged: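 Endogenous MRE-dependent transcription read as reporter mRNA in transiently transfected human HepG2 cells at 24 h. RNA reverse-transcribed, PCR-amplified, labelled and resolved by capillary electrophoresis; gain or loss relative to DMSO.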

A short description of assay [11]: ATG_PXRE_CIS: Attagene CIS-FACTORIAL HepG2 Assay for human Pregnane X Receptor Element (PXRE) (AID 2282957). The note with it: HepG2 Attagene CIS-FACTORIAL PXRE reporter, mRNA; actives raise or lower the signal. A digest of the protocol: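 Endogenous transcription factor activity in HepG2 was gauged through induction of reporter mRNA driven by a cis-regulating promoter element, sampled 24 h post-treatment. Activity was fitted in both directions against DMSO negative control.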

A short description of assay [12]: ATG_PPRE_CIS: Attagene CIS-FACTORIAL HepG2 Assay for human Peroxisome Proliferator-activated Response Element (PPRE) (AID 2282958). The conditions noted are these: HepG2 PPRE cis-element reporter, Attagene transcription factor profiling; actives raise or lower the signal. The procedure, abridged:
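HepG2 cells are transiently transfected with multiplexed cis-promoter reporter units to report endogenous PPAR activity. After 24 h dosing, reporter mRNA is read by RT-PCR and capillary electrophoresis. Fitting is bidirectional against DMSO.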

Assay [13] is described as follows: ATG_RORE_CIS: Attagene CIS-FACTORIAL HepG2 Assay for human RAR-related Orphan Receptor Element (RORE) (AID 2282959). The conditions noted are these: HepG2 Attagene cis-factorial RORE reporter, mRNA; actives raise or lower the signal. A digest of the protocol:
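HepG2 cells carrying transiently transfected cis-regulated reporter units; RORE-driven reporter mRNA quantified 24 h post-dosing by RT-PCR, 6-FAM primer extension, HpaI digestion and capillary electrophoresis. Bidirectional fit versus DMSO.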

A short description of assay [14]: ATG_Sox_CIS: Attagene CIS-FACTORIAL HepG2 Assay for human SRY-box transcription factor (SOX) (AID 2282960). The note with it: HepG2 Attagene cis-factorial SOX reporter, mRNA; actives raise or lower the signal. A digest of the protocol:
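HepG2 cells transiently transfected with multiple cis-regulated reporter units, then dosed for 24 h. Reporter mRNA quantified by RT-PCR, fluorescent labelling, HpaI digestion and capillary electrophoresis; bidirectional fit versus DMSO.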

Assay [15] deals with Transcription factor Sp1 (Homo sapiens) (UniProt P08047). As to the kind of experiment: ATG_Sp1_CIS: Attagene CIS-FACTORIAL HepG2 Assay for human Specificity Protein 1 (Sp1) (AID 2282961). The conditions noted are these: HepG2 Sp1 cis-reporter transcription, actives raise or lower the signal. A digest of the protocol: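 HepG2 cells transiently transfected with multiplexed cis-regulated reporter constructs, chemical exposure 24 h. Reporter mRNA quantified by RT-PCR with capillary electrophoresis; bidirectional fit relative to DMSO.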

A short description of assay [16]: ATG_SREBP_CIS: Attagene CIS-FACTORIAL HepG2 Assay for human Sterol Regulatory Element Binding (SREBP) (AID 2282962). The note with it: HepG2 Attagene cis-factorial SREBP reporter, mRNA; actives raise or lower the signal. A digest of the protocol:
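Endogenous SREBP activity read as cis-element-driven reporter transcript in transiently transfected HepG2, 24 h post-dosing; quantified via RT-PCR plus capillary electrophoresis of fluorescent fragments. Gain or loss of signal fitted relative to DMSO baseline.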

A short description of assay [17]: ATG_TA_CIS: Attagene CIS-FACTORIAL HepG2 Assay for human TA Basal Promoter (AID 2282964). The note with it: HepG2 Attagene CIS-factorial TA basal promoter reporter; actives raise or lower the signal. A digest of the protocol: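 Read-out: fluorescent reporter-transcript fragments resolved by capillary electrophoresis after RT-PCR and HpaI digestion. Source: HepG2 cells carrying transiently transfected multi-reporter cis constructs, treated 24 h. Endpoint fitted bidirectionally relative to DMSO.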

The target in assay [18] is Signal transducer and activator of transcription 3 (Homo sapiens) (UniProt P40763). As to the kind of experiment: ATG_STAT3_CIS: Attagene CIS-FACTORIAL HepG2 Assay for human Signal Transducer and Activator of Transcription 3 (STAT3) (AID 2282963). The note with it: HepG2, Attagene cis-factorial STAT3 reporter transcription; actives raise or lower the signal. The procedure, abridged: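 Readout is reporter transcript quantified by RT-PCR and capillary electrophoresis, with 6-FAM primer extension and HpaI digestion. Total RNA is taken 24 h after dosing transiently transfected HepG2 carrying cis-regulated reporter units. Bidirectional fit against DMSO.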

A short description of assay [19]: ATG_PBREM_CIS: Attagene CIS-FACTORIAL HepG2 Assay for human Phenobarbital-responsive Enhancer Module (PBREM) (AID 2282955). The note with it: HepG2 PBREM cis-reporter, Attagene multiplexed transcription; actives raise or lower the signal. A digest of the protocol:
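HepG2 cells transiently transfected with multiple cis-regulated reporter units measure endogenous transcription factor activity; 24 h compound exposure. Reporter mRNA quantified by RT-PCR, fluorescent labelling, HpaI digestion and capillary electrophoresis; bidirectional fit versus DMSO.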

In assay [20] the target is Paired box protein Pax-6 (Homo sapiens) (UniProt P26367). As to the kind of experiment: ATG_Pax6_CIS: Attagene CIS-FACTORIAL HepG2 Assay for human Paired Box 6 (PAX6) (AID 2282956). The conditions noted are these: HepG2 CIS-FACTORIAL PAX6 reporter transcription, RNA readout; actives raise or lower the signal. A digest of the protocol:
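Read-out is reporter transcript level, measured by RT-PCR with fluorescent primer extension and capillary electrophoresis after 24 h dosing of transfected HepG2 cells. Activity in either direction fitted relative to DMSO control.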

Sequence of Bile acid receptor (Homo sapiens) (Q96RI1 whole entry, looked up): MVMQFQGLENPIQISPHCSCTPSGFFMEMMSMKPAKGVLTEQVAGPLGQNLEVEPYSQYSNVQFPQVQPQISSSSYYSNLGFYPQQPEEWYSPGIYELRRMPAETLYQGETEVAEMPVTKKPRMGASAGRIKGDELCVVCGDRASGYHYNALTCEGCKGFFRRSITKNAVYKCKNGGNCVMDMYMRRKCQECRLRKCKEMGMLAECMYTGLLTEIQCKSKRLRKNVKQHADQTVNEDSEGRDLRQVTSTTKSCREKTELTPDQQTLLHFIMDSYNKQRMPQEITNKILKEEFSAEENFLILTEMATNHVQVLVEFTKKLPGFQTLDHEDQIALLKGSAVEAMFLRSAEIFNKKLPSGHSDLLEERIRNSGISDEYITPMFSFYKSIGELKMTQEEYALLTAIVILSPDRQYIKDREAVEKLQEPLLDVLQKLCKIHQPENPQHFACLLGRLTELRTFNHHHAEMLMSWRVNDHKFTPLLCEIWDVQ
Sequence of Hypoxia-inducible factor 1-alpha (Homo sapiens) (Q16665 whole entry, looked up): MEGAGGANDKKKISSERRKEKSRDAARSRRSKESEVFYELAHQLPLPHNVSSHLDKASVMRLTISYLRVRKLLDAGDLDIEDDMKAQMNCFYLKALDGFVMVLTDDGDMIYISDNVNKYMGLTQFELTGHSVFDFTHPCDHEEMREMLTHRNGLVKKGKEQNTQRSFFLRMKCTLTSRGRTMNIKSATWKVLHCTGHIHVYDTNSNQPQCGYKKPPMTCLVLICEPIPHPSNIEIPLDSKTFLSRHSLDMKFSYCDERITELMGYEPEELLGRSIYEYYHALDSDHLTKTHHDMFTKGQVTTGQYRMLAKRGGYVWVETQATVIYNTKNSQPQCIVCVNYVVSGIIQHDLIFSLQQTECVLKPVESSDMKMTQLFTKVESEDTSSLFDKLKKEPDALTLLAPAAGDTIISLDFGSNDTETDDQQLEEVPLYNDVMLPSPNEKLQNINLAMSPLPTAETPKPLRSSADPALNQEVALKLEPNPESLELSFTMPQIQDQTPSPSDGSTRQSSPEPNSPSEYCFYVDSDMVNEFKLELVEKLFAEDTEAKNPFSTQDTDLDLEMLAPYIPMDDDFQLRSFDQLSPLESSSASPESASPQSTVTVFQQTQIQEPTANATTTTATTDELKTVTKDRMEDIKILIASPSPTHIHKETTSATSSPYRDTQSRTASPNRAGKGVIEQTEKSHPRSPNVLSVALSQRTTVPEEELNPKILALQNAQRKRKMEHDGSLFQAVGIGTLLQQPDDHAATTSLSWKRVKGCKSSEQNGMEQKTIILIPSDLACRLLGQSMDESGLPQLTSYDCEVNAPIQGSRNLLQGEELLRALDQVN
Sequence of Hepatocyte nuclear factor 6 (Homo sapiens) (Q9UBC0 whole entry, looked up): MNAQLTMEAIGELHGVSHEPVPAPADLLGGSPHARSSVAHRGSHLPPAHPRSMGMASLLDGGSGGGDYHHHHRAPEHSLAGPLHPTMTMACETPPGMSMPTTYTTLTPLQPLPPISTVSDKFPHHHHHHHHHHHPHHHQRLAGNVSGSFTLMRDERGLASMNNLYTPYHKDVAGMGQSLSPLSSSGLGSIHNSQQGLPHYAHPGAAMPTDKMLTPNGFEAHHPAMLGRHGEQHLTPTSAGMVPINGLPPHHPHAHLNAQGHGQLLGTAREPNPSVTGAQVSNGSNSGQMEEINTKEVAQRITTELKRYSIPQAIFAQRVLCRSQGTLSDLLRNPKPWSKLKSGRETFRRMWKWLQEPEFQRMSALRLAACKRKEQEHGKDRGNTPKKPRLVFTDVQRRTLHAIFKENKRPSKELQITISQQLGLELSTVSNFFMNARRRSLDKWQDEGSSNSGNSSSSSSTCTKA
Sequence of Heat shock factor protein 1 (Homo sapiens) (Q00613 whole entry, looked up): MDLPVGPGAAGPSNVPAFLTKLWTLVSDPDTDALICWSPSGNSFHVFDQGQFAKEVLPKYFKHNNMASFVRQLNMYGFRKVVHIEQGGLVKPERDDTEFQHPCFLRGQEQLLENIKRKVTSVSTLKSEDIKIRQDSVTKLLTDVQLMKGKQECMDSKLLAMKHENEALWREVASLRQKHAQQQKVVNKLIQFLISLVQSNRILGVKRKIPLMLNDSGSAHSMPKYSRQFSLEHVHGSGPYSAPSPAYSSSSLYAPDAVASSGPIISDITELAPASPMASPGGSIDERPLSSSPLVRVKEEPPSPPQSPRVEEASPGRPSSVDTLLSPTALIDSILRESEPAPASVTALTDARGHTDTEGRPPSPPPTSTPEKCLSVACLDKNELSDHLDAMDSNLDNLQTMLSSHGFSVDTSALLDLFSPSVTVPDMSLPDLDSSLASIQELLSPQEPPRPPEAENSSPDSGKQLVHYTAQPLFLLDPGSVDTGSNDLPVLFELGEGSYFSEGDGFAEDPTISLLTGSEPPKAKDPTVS
Sequence of Transcription factor Sp1 (Homo sapiens) (P08047 whole entry, looked up): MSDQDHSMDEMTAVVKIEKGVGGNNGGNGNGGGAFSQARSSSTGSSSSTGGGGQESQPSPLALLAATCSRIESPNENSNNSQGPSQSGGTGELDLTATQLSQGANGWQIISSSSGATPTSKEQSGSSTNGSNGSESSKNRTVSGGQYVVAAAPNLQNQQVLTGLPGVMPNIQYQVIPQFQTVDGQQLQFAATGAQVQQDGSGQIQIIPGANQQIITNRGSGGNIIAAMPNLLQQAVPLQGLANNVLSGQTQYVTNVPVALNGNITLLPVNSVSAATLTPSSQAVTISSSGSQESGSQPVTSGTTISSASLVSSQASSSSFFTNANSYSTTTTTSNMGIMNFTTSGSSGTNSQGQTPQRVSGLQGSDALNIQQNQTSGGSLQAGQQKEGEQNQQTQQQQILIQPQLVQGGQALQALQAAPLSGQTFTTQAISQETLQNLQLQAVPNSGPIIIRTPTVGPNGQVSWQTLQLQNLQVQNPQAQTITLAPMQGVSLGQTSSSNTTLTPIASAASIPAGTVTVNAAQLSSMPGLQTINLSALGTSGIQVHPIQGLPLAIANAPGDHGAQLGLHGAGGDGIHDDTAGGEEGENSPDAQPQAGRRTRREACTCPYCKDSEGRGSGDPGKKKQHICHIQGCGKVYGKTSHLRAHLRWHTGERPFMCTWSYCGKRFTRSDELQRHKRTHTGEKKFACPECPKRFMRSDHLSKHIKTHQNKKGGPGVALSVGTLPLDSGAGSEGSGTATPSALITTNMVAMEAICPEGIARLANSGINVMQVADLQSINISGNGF
Sequence of Signal transducer and activator of transcription 3 (Homo sapiens) (P40763 whole entry, looked up): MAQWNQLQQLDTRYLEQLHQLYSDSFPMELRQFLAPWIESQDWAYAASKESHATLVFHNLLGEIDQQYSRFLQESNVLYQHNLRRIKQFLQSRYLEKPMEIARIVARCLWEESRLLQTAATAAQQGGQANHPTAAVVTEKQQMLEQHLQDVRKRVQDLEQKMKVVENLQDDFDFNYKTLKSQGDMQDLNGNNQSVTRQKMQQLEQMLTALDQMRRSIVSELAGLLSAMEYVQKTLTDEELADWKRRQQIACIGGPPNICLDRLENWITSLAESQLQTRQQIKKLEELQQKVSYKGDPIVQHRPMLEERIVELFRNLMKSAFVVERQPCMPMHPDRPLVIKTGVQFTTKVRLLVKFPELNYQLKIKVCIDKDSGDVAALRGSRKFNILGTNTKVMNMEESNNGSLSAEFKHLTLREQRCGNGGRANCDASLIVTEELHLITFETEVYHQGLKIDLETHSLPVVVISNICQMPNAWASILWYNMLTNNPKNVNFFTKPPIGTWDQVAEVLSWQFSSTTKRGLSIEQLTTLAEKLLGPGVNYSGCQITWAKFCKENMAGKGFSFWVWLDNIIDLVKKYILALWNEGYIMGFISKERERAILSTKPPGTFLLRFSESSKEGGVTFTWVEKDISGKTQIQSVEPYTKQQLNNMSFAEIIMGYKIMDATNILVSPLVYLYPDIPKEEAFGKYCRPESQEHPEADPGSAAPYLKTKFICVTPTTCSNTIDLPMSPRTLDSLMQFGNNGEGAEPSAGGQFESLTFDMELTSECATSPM
Sequence of Paired box protein Pax-6 (Homo sapiens) (P26367 whole entry, looked up): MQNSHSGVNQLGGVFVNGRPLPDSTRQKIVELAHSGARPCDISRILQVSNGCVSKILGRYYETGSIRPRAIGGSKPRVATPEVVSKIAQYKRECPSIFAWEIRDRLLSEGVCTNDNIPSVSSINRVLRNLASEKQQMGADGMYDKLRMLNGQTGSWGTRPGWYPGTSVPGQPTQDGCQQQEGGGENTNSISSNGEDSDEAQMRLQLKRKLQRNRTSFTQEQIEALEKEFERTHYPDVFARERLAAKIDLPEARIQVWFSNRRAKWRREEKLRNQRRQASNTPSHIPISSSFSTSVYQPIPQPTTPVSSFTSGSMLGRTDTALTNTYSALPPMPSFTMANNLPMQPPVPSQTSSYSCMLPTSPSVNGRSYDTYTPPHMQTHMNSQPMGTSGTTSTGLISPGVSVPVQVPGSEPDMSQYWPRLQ

For the molecule `C=C(C)C(=O)OCC(F)(F)C(F)(F)C(F)(F)C(F)F`, the outcome in assay [1], in assay [2], in assay [3], in assay [4], in assay [5] and in [6] was inactive. Also, the molecule was called inactive in assay [7], in [8], in [9], in [10], in [11] and in [12]. For the same molecule, the call in [13], in [14], in [15], in assay [16] and in [17] was inactive.

With `CCCCCCCCCCCCCCCCC`, the result in assay [1], in assay [2], in assay [3], in assay [4], in assay [5] and in assay [6] was inactive. In addition, the call in [7], in assay [8], in assay [9], in [10], in [12] and in assay [13] was inactive. Further, the molecule was called inactive in assay [14], in assay [15], in [16], in assay [18] and in [17]. Also, in assay [11], the AC50 is 27.2 µM (active).

As for `CCOC(OCC)OCC`, the result in assay [1], in [2], in assay [4], in [5], in [6] and in [7] was inactive. Also, the outcome in assay [8], in [9], in assay [10], in assay [19], in [20] and in assay [12] was inactive. The outcome in assay [13], in assay [14], in assay [15] and in assay [16] was inactive. Moreover, the AC50 in assay [11] was 28 µM (active).

Regarding `OC(O)C(F)(F)C(F)(F)F`, the result in [1], in [2], in assay [3], in assay [5], in [6] and in assay [8] was inactive. In addition, the call in assay [9], in assay [10], in [11], in assay [12], in [13] and in assay [14] was inactive. Moreover, the molecule was classed as inactive in [15], in assay [16], in [18] and in assay [17]. Also, the AC50 in assay [4] was 108 µM (active).
